Screening data deposited in PubChem BioAssay by National Center for Advancing Translational Sciences (NCATS).
The list is not random: actives were taken first. Their share in the collection is about 9.3%.
NPC1 promoter act – qHTS Assay for NPC1 Promoter Activators; hit rate 2.4% among 320,000; Huh7 NPC1 promoter luciferase reporter, 24 h; Potency, µM (series often up to 9.22 µM), without a hit: at the top dose activation, usual class: activators; also: % of control where 0% means no effect; nearly all actives have a fitted effect of over 60% in size
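Huh7 cells stably carrying NPC1 promoter–luciferase, plated in Opti-MEM with 10% FBS for 2 h, were exposed to compound in DMSO for 24 h at 37 °C; luciferase reagent was added for 10 min and luminescence read.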
SMN2 splice up – qHTS Assay for Enhancers of SMN2 Splice Variant Expression; HEK293 SMN2-luciferase splicing reporter, luminescence, 30-36 h; Potency, µM (titrated, usually from 46.1 µM), without a hit: at the highest dose activity change, positive = activation, hits mostly activators; hit rate 2.8% among 210,000; also: % of control where 0% means no effect; nearly all actives have a fitted effect of over 55% in size
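HEK293 cells carry an SMN2 minigene-luciferase reporter in which exon 7 inclusion puts luciferase in frame. Cells were seeded at 2000 cells/well, attached for 10-12 hours, then exposed to compounds for 30-36 hours at 37C before ONE-Glo luminescence.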
FLuc modulator – qHTS profiling assay for firefly luciferase inhibitor/activator using purifed enzyme and Km concentrations of substrates (counterscreen for miR-21 project) | Luciferin 4-monooxygenase (Photinus pyralis), P08659 | purified FLuc, Km substrates, luminescence inhibition | Potency, µM (highest dose often 57.5 µM), for inactives: top-dose activity change, negative = inhibition, most hits filed as inhibitors | hit rate 6.9% among 360,000 | AID 588342, 2011;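 also: plate controls were vehicle for no effect and reference inhibitor for full effect; nearly all actives have a fitted effect of over 55% in size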
Target sequence (P08659 whole entry, looked up): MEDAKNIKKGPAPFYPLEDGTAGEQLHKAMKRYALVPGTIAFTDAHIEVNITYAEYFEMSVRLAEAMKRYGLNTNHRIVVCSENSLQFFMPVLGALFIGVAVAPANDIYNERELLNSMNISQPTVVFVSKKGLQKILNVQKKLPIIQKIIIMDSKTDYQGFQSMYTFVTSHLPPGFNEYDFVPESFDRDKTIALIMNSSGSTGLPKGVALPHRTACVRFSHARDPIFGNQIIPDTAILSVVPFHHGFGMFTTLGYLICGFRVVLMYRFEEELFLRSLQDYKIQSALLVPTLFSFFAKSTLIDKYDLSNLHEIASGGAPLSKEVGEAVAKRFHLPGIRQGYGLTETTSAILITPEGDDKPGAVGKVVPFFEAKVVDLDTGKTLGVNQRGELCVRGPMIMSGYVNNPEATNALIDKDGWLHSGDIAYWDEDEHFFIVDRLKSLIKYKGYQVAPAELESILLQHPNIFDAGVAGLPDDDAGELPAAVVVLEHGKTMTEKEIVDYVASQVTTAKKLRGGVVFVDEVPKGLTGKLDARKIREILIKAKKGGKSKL
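Biochemical qHTS of compounds, final roughly 60 µM downward over six points, against 10 nM purified firefly luciferase using Km concentrations of substrates (10 uM D-luciferin, 10 uM ATP) in Tris acetate pH 7.5 buffer; luminescence output.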
ELG1 repair inh – qHTS screen for small molecules that inhibit ELG1-dependent DNA repair in human embryonic kidney (HEK293T) cells expressing luciferase-tagged ELG1; HEK293T ELG1-luciferase reporter, luminescence, 16 h; DNA damage induced by 5-fluorouridine; Potency, µM (top dose mostly 46.1 µM), for the others: at the top dose activity change, negative = inhibition, hits mostly inhibitors; hit rate 2.3% among 330,000; AID 504467, 2011; also: % is scaled to controls: 0 for no effect and ±100 for the full control effect; nearly all actives have a fitted effect of over 55% in size
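Cells (2,000 per well) received 5-fluorouridine plus test compound or DMSO and were incubated 16 hr at 37 °C, 5% CO2. Luciferase activity was read by luminescence 30 min after ONE-Glo addition; signal suppression marked inhibition of damage-induced ELG1 function.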
ELG1 genotoxic – qHTS screen for small molecules that induce genotoxicity in human embryonic kidney (HEK293T) cells expressing luciferase-tagged ELG1; HEK293T ELG1-luciferase reporter, luminescence, 16 h; Potency, µM (top dose mostly 46 µM), without a hit: top-dose activity change, positive = activation, most hits filed as activators; hit rate 1.3% among 330,000; also: % of control where 0% means no effect; nearly all actives have a fitted effect of over 60% in size
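Reporter readout depends on ELG1 protein level, which increases with genetic stress. After 16 hr compound exposure at 37 °C, luciferase activity was quantified using ONE-Glo.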
Rab9 promoter act – qHTS Assay for Rab9 Promoter Activators; AID 485297, 2010; Huh7 Rab9 promoter-luciferase reporter, luminescence, 24 h; Potency, µM (series often up to 9.22 µM), without a hit: at the highest dose activation, negative = inhibition, hits mostly activators; hit rate 2.8% among 320,000; also: % of control where 0% means no effect; nearly all actives have a fitted effect of over 60% in size
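Measured in stably transfected Huh7 cells bearing a Rab9 promoter–luciferase construct: 24 h compound treatment at 37 °C, followed by luminescence detection.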
* = called active by the depositor; ? = inconclusive; / = not tested or not shown. Calls follow the shape of the dose curve; as a rule, active = well fitted curve in the direction sought with a large enough effect; inconclusive = small, poorly fitted or top-dose-only effect, or another doubt; inactive = no such curve, though single readings can be large; an effect the other way counts as inactive or inconclusive. Potency is read from the fitted curve at half-maximal effect.

SMILES | NPC1 promoter act | SMN2 splice up | FLuc modulator | ELG1 repair inh | ELG1 genotoxic | Rab9 promoter act
CCCCCC(=O)Nc1cccc(C2=NOC3(C2)C[C@@H](C(N)=O)N(C(=O)c2cc([N+](=O)[O-])cc([N+](=O)[O-])c2)C3)c1 (some centres undefined) | -8% | / | ? | -2% | -2% | 0%
CCNC(=O)COC(=O)c1ccc(-c2nc3ccccc3s2)s1 | 17% | 13µM* | 1.3µM* | ? | ? | ?
O=C(NCc1ccco1)c1nc2ccccc2s1 | 3% | ? | ? | ? | ? | 19%
Cc1ncsc1C(=O)Nc1nc2c(s1)CC(C)CC2 (centres undefined) | 1.8µM* | 13µM* | 2.1µM* | ? | 2.1µM* | ?
C[n+]1ccn(CC(=O)c2cc(C(C)(C)C)c(O)c(C(C)(C)C)c2)c1 | -1% | / | 3% | -5% | 1% | 2%
Cc1ccc(N(C)C(=O)n2cnc3ccccc32)cc1 | 2% | 4% | -3% | -11% | -2% | 8%
COc1ccc(-n2c(C)cc(C(=O)Cn3nnc4ccccc4c3=O)c2C)cc1 | 23% | -3% | 12µM* | 6% | -2% | ?
COc1ccc(NC(=O)c2oc3ccccc3c2NC(=O)c2cc(OC)c(OC)c(OC)c2)cc1 | / | -2% | -1% | / | / | /
CCOC(=O)c1sc2nc3c(cc2c1N)COC(C)(C)C3 | 2.8µM* | 11µM* | 6.7µM* | ? | ? | 2.5µM*
COc1ccc(OC)c(CC(NC(C)=O)C(=O)NC2CCN(c3c(Cc4ccccc4)c(C)nc4ncnn34)CC2)c1 (centres undefined) | 0% | -20% | -11% | 23µM* | -4% | -7%
N#Cc1c(N)nc(SCc2ccccn2)c(C#N)c1-c1cccs1 | -4% | -47% | 3% | 15µM* | -16% | -4%
O=C(Nc1ccc(-c2ccc3nncn3n2)cc1)C1CCCC1 | 7% | ? | 19µM* | ? | -3% | 14%
CCOC(=O)CSc1nc2ccc(N)cc2s1 | -2% | 4% | 19µM* | 5% | 8% | 0%
COc1ccc(-c2nnc(NC(=O)c3cc(C)on3)s2)cc1 | 9% | ? | 12µM* | ? | ? | -1%
CC/C=C/C(=O)N1CC2(CC(c3cccc(NC(=O)COc4ccc(Cl)cc4)c3)=NO2)C[C@H]1C(N)=O (some centres undefined) | 5% | / | 12µM* | 16µM* | -11% | 0%
Cc1ccc(SC(=O)c2c([N+](=O)[O-])c(C)nn2C)cc1 | -1% | / | -4% | -1% | -9% | 0%
Cc1ccc(NC(=O)c2ccccn2)c(Br)c1 | ? | / | 7.6µM* | ? | 4.1µM* | 2.8µM*
COc1cccc(/C=N/Nc2nnc(C)n2N)c1O | 9% | / | -13% | -3% | -4% | 8%
CN(C)c1ccc(C(CNS(=O)(=O)c2ccc(F)cc2F)N2CCOCC2)cc1 (centres undefined) | / | / | 0% | / | / | /
Cc1ccc(NC(=O)c2ccc(N3C(=O)C4CC=C(Cl)CC4C3=O)cc2)cc1 (centres undefined) | -1% | 7% | -16% | 6% | 4% | -1%
O=C(Nc1sc2c(c1C(=O)O)CCC2)c1ccccc1Cl | 0% | / | ? | -7% | -11% | -1%
COc1cc2c(cc1OC)C(c1ccc(-c3cc(Cl)ccc3Cl)o1)=NCC2 | -2% | -15% | 1% | ? | -26% | -24%
CCOC(=O)C1=NNC(C(=O)c2ccccc2)C1c1ccc(Cl)cc1 (centres undefined) | -4% | / | 27µM* | -4% | 0% | -3%
NNC(=O)c1csc(-c2ccc(C(F)(F)F)cc2Cl)n1 | -3% | / | -8% | -7% | -1% | -9%
O=C(Nc1cccc(-c2nc3ncccc3o2)c1)c1sc2cc(Cl)ccc2c1Cl | 5% | -9% | -12% | ? | ? | 16%
SMILES | NPC1 promoter act | SMN2 splice up | FLuc modulator | ELG1 repair inh | ELG1 genotoxic | Rab9 promoter act
COc1ccc(C(=O)/C=C/c2ccccc2C(F)(F)F)cc1 | 15% | -9% | 12µM* | ? | -1% | 1%
COc1cccc(C(=O)Nc2nc(-c3ccncc3)cs2)c1 | 3% | -57% | -11% | 7% | 1% | 14%
COc1ccccc1N1C(=O)c2ccc(C(=O)Nc3ccc(C(=O)O)cc3)cc2C1=O | -3% | / | 27µM* | 12% | 1% | -3%
CCN(CC)S(=O)(=O)c1cccc(-c2nnc(SCCCC(=O)c3ccc(F)cc3)o2)c1 | -2% | -42% | -2% | 16µM* | -18% | -5%
O=C(N/N=C/c1ccc([N+](=O)[O-])o1)c1cc(-c2cccc(Br)c2)nc2ccccc12 | 0% | -64% | 4.8µM* | ? | -3% | 23%
O=c1c2cc(Br)ccc2nc(-c2ccc([N+](=O)[O-])cc2)n1O | -1% | -74% | ? | ? | -2% | -2%
CC(C)(C)OC(=O)N1CCC(c2c(C(=O)NCCN3CCC(Cc4ccccc4)CC3)cnn2-c2cccc(Cl)c2)CC1 | / | / | -3% | / | / | /
O=C(Nc1cccc(-c2nc3ncccc3o2)c1)c1sc2ccccc2c1Cl | ? | -5% | 1.3µM* | 15% | -1% | ?
O=C(Nc1ccc(F)cc1)Nc1ccc2c(c1)CCC2 | 2.5µM* | / | ? | ? | ? | 2.2µM*
CCn1c(SCC(=O)NC(=O)c2ccccc2OC)nc2ccccc21 | -3% | / | 2% | 16% | 8% | 5%
CCN(CC(=O)Nc1cc(Cl)ccc1-n1cncn1)Cc1nc2ccccc2c(=O)[nH]1 | -2% | / | 1% | 8.2µM* | -3% | -1%
Cc1nc2nc(CSc3ccc(Cl)cc3)cc(=O)n2[nH]1 | 0% | 16% | ? | 15% | -1% | -3%
Cc1ccc(NC(=O)Cc2ccsc2)cc1S(=O)(=O)N1CCOCC1 | / | / | / | -18% | 2% | /
C=CCSc1ncc(-c2ccccc2)cn1 | 24% | 11% | 15µM* | ? | 15% | 26%
Cc1ccc(CCNC(=O)c2ccc3nc(N4CCC(C)CC4)sc3c2)cc1 | / | 0% | -14% | / | / | /
